OTUD3 block: blocks human OTUD3 ubiquitin-rhodamine cleavage; AID 1645858; 47,000 compounds, 0.7% hits; Q5T2D3; inhibition, % at 25 µM; purified OTUD3, Ub-rhodamine fluorescence, 2 h
USP17 block: inhibitors of human USP17 deubiquitinase | inhibition, % at 50 µM | purified USP17, Ub-rhodamine cleavage fluorescence, 3 h | A8MUK1 | 47,000 compounds, 6.5% hits
USP30 inh: inhibitors of human USP30 deubiquitinase; purified USP30, Ub-rhodamine cleavage fluorescence; inhibition, % at 25 µM; 47,000 compounds, 5.3% hits; AID 1645860
USP28 inh: human USP28 deubiquitinase inhibition; Q96RU2; purified USP28, Ub-rhodamine cleavage fluorescence, 30 min; inhibition, % at 25 µM; 47,000 compounds, 3% hits; AID 1645857
An asterisk follows results filed as active; i = inactive; . = no result given. The list is not random: actives were taken first. Their share in the collection is about 11%. Rule as the data show it: active = inhibition above about 30%; inactive = the rest.

SMILES	OTUD3 block	USP17 block	USP30 inh	USP28 inh
O=S1(=O)CCC(S(=O)(=O)Nc2ccc(OCc3ccc(Cl)cc3)cc2)C1 (stereo not drawn)	5.9	34.7*	19.3	8.7
Cn1nccc1-c1ncc2c(c1C(=O)O)CCN(Cc1ccccc1)C2	2.9	-3.7	17.1	5.0
COc1cccc(-n2c(CNCc3cccnc3)nc3ccc([N+](=O)[O-])cc3c2=O)c1	11.6	36.5*	68.0*	36.2*
Cc1ccc(Cn2c(=O)c3ccccc3n3c(CCC(=O)NCC4CCCO4)nnc23)cc1 (stereo not drawn)	23.8	.	39.1*	14.7
O=C(NCc1ccccn1)c1nc(-c2cn(-c3ccc(Cl)cc3)nn2)no1	9.2	11.3	19.9	12.1
Fc1ccc2[nH]c3c(N4CCCC4)ncnc3c2c1	0.2	-8.6	6.2	-0.7
COc1ccccc1S(=O)(=O)N1CCn2c(nc3ccccc32)CC1C (stereo not drawn)	-39.3	-66.9	-185.8	-45.6
CN(C)S(=O)(=O)c1cccc(C(=O)OCc2ccccc2C#N)c1	8.3	-0.5	21.7	35.6*
COc1ccc(/C=C/C(=O)Nc2c3c(nc4c2CCC4)CCCC3)cc1	8.2	37.9*	61.0*	6.9
COCCn1c(C(=O)Nc2ccccc2Cl)cc2c(=O)n(C)c(=O)n(C)c21	-11.4	36.2*	-3.0	-9.9
Cc1cc(-c2cncc(CC3CCN(S(C)(=O)=O)CC3)n2)n[nH]1	3.0	-6.4	8.4	-4.5
COc1ccccc1-c1noc(-c2nn(-c3ccc(C)c(C)c3)ccc2=O)n1	-26.3	10.0	-6.1	-1.5
O=C(NCCC1=CCCCC1)c1cnn2c3c(cnc12)CCCCCC3	13.6	19.8	37.8*	28.4
O=C(NCCN1CCOCC1)c1ccc(-n2cccn2)c(C#Cc2cccnc2)c1	-1.1	-7.5	4.9	-4.5
COc1cc(/C=C/C(=O)OCC(=O)N2c3ccccc3CC2C)cc(OC)c1OC (stereo not drawn)	-1.5	12.5	-2.3	-0.5
Cc1ccc(NC(=O)[C@H](C)NC(=O)C2CCN(C(=O)[C@@H](NC(=O)OC(C)(C)C)C(C)C)CC2)cc1	1.8	-0.9	0.8	1.0
O=S(=O)(Nc1cc(S(=O)(=O)N2CCCCC2)ccc1O)c1ccc2c(c1)OCCCO2	4.3	34.4*	0.0	11.4
CN(CCc1ccccn1)C(=O)C[C@@H]1CCN2C[C@@H]1CCCOc1ccc(N3CCOCC3)cc1CNCC2=O	13.0	11.9	14.0	3.2
CCn1c(=O)c2ccccc2n(Cc2nc(-c3ccccc3)no2)c1=O	1.8	7.7	5.2	5.5
CC1CC(=O)N(Cc2ccc([N+](=O)[O-])cc2)c2ccccc2S1 (stereo not drawn)	15.7	-8.0	33.2*	62.5*
COC(=O)c1cc(NC/C=C/c2ccccc2)ccc1N1CCOCC1	-29.8	-14.8	-28.4	-7.7
CCCCNC(=O)CCCn1c(=O)c2ccccc2n(CC(=O)NCCC2=CCCCC2)c1=O	9.8	24.2	14.4	9.8
N#Cc1c2n(c(=O)n(CC(=O)N(C3CCCC3)C3CCS(=O)(=O)C3)c1=O)CCC2 (stereo not drawn)	-157.1	-155.4	i	-183.7
C=C1NC(=O)[C@@H](CC)NC(=O)CNC(=O)[C@H](Cc2c[nH]c3cccc(OC)c23)NC(=O)[C@H](Cc2c[nH]c3ccccc23)NC(=O)c2csc(n2)[C@@H](C)NC(=O)CN(C)C1=O	-6.8	31.7*	7.5	-1.7
CCN(Cc1ccccc1)S(=O)(=O)c1ccc(C(=O)Nc2ccc3c(c2)OCCO3)cc1	20.9	10.0	40.0*	60.3*
SMILES	OTUD3 block	USP17 block	USP30 inh	USP28 inh
O=C(COc1ccccc1-c1nnc(-c2ccccc2)o1)NCCCc1ccccc1	7.7	8.9	34.8*	11.5
CCc1nc2cc3c(cc2n1CC(=O)NC1CCCC1)OCCO3	-12.3	-5.0	-13.9	-10.5
CCc1cc2c(=O)[nH]c(Cc3ccc(OC)cc3)nc2s1	8.2	58.0*	39.6*	11.2
COc1ccc(NC(=O)c2ccnc(Nc3cccc(C)c3)c2)cc1	5.4	-0.1	0.2	2.7
CCOc1ccc2c(c1)c(=O)c(C(=O)c1ccccc1)cn2CC(=O)Nc1ccccc1	-4.9	60.2*	-22.4	-3.3
Fc1ccc(Cl)c(-c2nc(-c3ccn4cnnc4c3)no2)c1	-143.1	-129.8	i	-214.3
CCOCc1ccc(C(=O)N[C@H](C)c2nc3cc(-c4ccc(OC)cc4)ncn3n2)cc1	-1.6	13.2	40.7*	22.1
COc1ccc2cc(C(=O)NCc3ccccn3)[nH]c2c1	-5.0	-4.6	-22.2	-6.4
O=C(Cc1ccc(-n2c(=O)c3ccccc3n(CC(=O)NCCC3=CCCCC3)c2=O)cc1)NCCc1ccccc1	9.6	6.2	-34.6	-23.5
O=C(c1ccccc1F)N1CCN(c2nc(-c3ccc(Cl)cc3)no2)CC1	-0.9	-6.3	43.9*	8.5
Cc1ccc(S(=O)(=O)N[C@@H](C(=O)N2CCC(C(=O)N[C@@H](Cc3ccccc3)C(=O)O)CC2)C(C)C)cc1	-0.4	-0.3	5.1	-1.7
COc1cccc(CNC(=O)c2ccc3c(c2)NC(=O)C2CCCN32)c1OC (stereo not drawn)	-20.0	54.1*	-32.0	-10.3
O=C1N[C@H]2OCC[C@H]2[C@H](C2CCN(C(=O)c3ccc(=O)[nH]c3)CC2)N1	-0.7	-9.5	-20.0	-6.0
CC1CCC(NC(=O)c2ccccc2N2C(=O)N3CCc4c([nH]c5ccccc45)[C@@]3(C)C2=O)CC1 (stereo partly drawn)	-15.1	4.7	-9.2	-2.3
COc1ccc(CC(=O)N2CCC(Nc3cccnc3)C2)cc1 (stereo not drawn)	-21.7	41.9*	-132.5	-19.0
COc1ccc(-n2ccc(=O)c(-c3nc(-c4ccc(F)cc4)no3)n2)cc1	14.2	30.9*	35.3*	1.6
O=C(c1cccc([N+](=O)[O-])c1)N(c1ccccn1)c1ccccn1	-0.9	-12.7	-184.6	-12.7
CC(C)(C)c1ccc(/C=C/C(=O)Nc2ccc3c(c2)OCCO3)cc1	-2.8	-2.2	-8.2	33.5*
N#Cc1ccc(COC(=O)c2ccc3ccccc3n2)cc1	-20.5	-14.0	-28.8	64.2*
CCN1C(=O)c2ccccc2Sc2ccc(C(=O)NCc3ccc(C)cc3)cc21	5.0	-0.6	25.8	38.4*
Cc1cccc(CNS(=O)(=O)c2ccc3c(c2)NC(=O)CCS3)c1	1.5	-0.1	-1.0	-0.9
Cc1n[nH]c(C)c1NC(=O)CN1CC2(CCOCC2)Oc2ccccc2C1=O	8.5	3.2	4.8	4.0
Cc1cc(C(=O)N2CCCC2c2cnccn2)c2c(C)noc2n1 (stereo not drawn)	5.3	0.8	0.0	4.0

Source: PubChem (Buhrlage Lab, Dana-Farber Cancer Institute and Novartis Institutes for BioMedical Research (Cambridge, Mass))
